The panel holds about 83,000 compounds, 20% with a hit somewhere; the sample as a whole holds those more often.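 Plates (96-well) were seeded with cells, treated with compound at one concentration, and incubated for 48 hours before percent growth was determined.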 Unmarked numbers belong to inactive results. The source made the active and inactive calls. The calls were made as follows: active = growth percent below 10; inactive = the rest.
Experiments:
Experiment in all cases: NCI-60 one-dose screen, 48 h (100 = growth as untreated, 0 = no growth, -100 = all killed)
Conditions in all cases: 10 µM unless noted
[1] = tested on: SR leukemia
[2] = tested on: OVCAR-8 ovarian
[3] = tested on: OVCAR-4 ovarian
[4] = tested on: SK-OV-3 ovarian
[5] = tested on: IGROV1 ovarian
[6] = tested on: OVCAR-3 ovarian
[7] = tested on: NCI/ADR-RES ovarian
[8] = tested on: T-47D breast
[9] = tested on: BT-549 breast
[10] = tested on: MDA-MB-435 melanoma
[11] = tested on: SW-620 colon
[12] = tested on: MCF7 breast
[13] = tested on: HCT-116 colon
[14] = tested on: HCC-2998 colon
[15] = tested on: KM12 colon
[16] = tested on: OVCAR-5 ovarian
[17] = tested on: RPMI-8226 leukemia
[18] = tested on: HS 578T breast

Structure (SMILES) | growth [1] | growth [2] | growth [3] | growth [4] [%] | growth [5] | growth [6] | growth [7] | growth [8] | growth [9] | growth [10] | growth [11] | growth [12] | growth [13] | growth [14] | growth [15] | growth [16] [%] | growth [17] [%] | growth [18]
N=C(N)N=Nc1ccc(NN=C(N)N)cc1 | 108% | 94.4% | 100% | 24 | 99.8% | 108% | 110% | 97.3% | 88.9% | 109% | 38.3% | 90.9% | 85.9% | 86.6% | 43.8% | – | – | –
Cc1c([C@H](C(Cl)Cl)[C@H](O)[C@H]2C[C@H](C)C(=O)O2)ccc2c1C(=O)[C@H]1[C@H]2C[C@@H](Br)[C@@]23O[C@@H](CO[C@H]2O)CC13C (some centres undefined) | 11.9% | 5.88% (active) | 38.6% | – | 36.5% | -56.5% (active) | 30.8% | – | 37.6% | -40% (active) | 14.6% | – | 15.1% | 8.99% (active) | 2.99% (active) | 55.6 | – | –
COc1cc(-c2nn(-c3ccc(NC(=O)c4cc(Cl)cc(Cl)c4)cc3)cc2-c2ccncc2)ccc1Cl | 14.6% | 96.9% | 100% | 111 | 116% | 81% | 84.2% | 79.8% | – | 84.1% | 77.2% | 78% | 64.9% | 62.2% | 38.7% | 95.7 | – | –
Cc1ccc(C(=O)NN)cc1 | 80.3% | – | 98.2% | 110 | 124% | – | 103% | – | 98.8% | 109% | – | 99.7% | 100% | 99.5% | – | 116 | – | –
CCCCCCCCCCCCCCCCCCOP(=O)(O)O | 103% | 97.5% | 117% | 109 | 110% | 113% | 108% | 106% | 114% | 101% | 91.3% | 101% | 106% | 108% | 110% | 103 | – | –
CCCCCCCCCCCC(=O)OC(C)C(=O)Nc1ccccc1 (centres undefined) | 86.1% | 95.4% | 105% | 97.6 | 103% | 102% | 100% | 87.9% | 82% | 106% | 95.1% | 91.7% | 96.5% | 103% | 102% | 95.2 | – | –
Br/C(=N\Nc1nn[nH]n1)c1ccccc1 | – | 103% | 107% | 98.6 | 111% | 120% | 100% | 101% | 99% | 111% | 102% | 95.3% | 104% | 118% | 114% | 102 | 102 | 99.4%
COc1cc([C@@H]2c3cc4c(cc3[C@H](O)[C@H]3COC[C@@H]23)OCO4)cc(OC)c1OC | 25.9% | 98.9% | 85.8% | 98.3 | 71.1% | 56.8% | 64.9% | 83.7% | – | -12.4% (active) | 54.4% | 30.9% | 66.7% | 85.5% | 49.5% | 101 | – | –
COc1ccc(-c2cc(C#N)c(NNC(C)=O)[nH]2)cc1 | – | 110% | 68.8% | 179 | 101% | 104% | 109% | 165% | 119% | 107% | 115% | 110% | 92% | 105% | 107% | 94.7 | 123 | 107%
COc1cc(-c2c3c(cn2CCN2CCCCC2)-c2oncc2CC3)cc(OC)c1OC | 92.5% | 101% | 100% | 93.7 | 104% | – | 97.3% | – | 105% | 101% | 95.2% | 91% | 89.5% | 106% | 107% | 85.3 | – | 99.3%
O=C(/C(Br)=C/c1ccccc1)c1ccccc1 | -24.9% (active) | -26.5% (active) | 25.7% | 105 | 27.5% | -31.5% (active) | -11% (active) | -31.7% (active) | 95.8% | -11.2% (active) | -77.3% (active) | 0.441% (active) | -100% (active) | 94% | 53.3% | 58.3 | – | –
C[C@]12CC[C@H]3[C@@H](CC[C@H]4C[C@@H](O)CC[C@@]43C)[C@@H]1CC(=O)C2 | 89.8% | 95.3% | 104% | 118 | 103% | 112% | 106% | 106% | 103% | – | 103% | 124% | 99.3% | 101% | 108% | 94.8 | – | –
Nc1ncn([C@@H]2O[C@H](CO)[C@@H](O)C2(F)F)c(=O)n1 | 15% | 49.8% | 94.9% | 71.1 | 56.8% | 70.6% | 42.1% | – | 53.6% | 53% | 51.2% | 20.7% | 29.8% | 60.4% | 61.2% | 87 | – | –
CCCCCC(=C/c1ccccc1)/C=N/N=C(N)N | -2.56% (active) | – | 31.7% | 76.9 | -63.3% (active) | – | 41.7% | -34.3% (active) | 46.6% | -80% (active) | – | -69.6% (active) | -56.6% (active) | -79% (active) | – | 58.8 | – | –
CCCCCCCCC(=O)Nc1ccc(O)cc1 | – | 95% | 95.3% | 100 | 93.7% | 102% | 82.9% | 88.7% | 80.5% | 98.3% | 103% | 97.9% | 101% | 83.7% | – | 106 | 82.3 | 103%
COC1=CC(c2ccc[nH]2)=N/C1=C\c1[nH]c(C)c(C(=O)CCCCC(=O)NC(C)(C)C)c1C | 83.4% | 28.2% | 39.6% | 102 | – | 18.4% | 30.1% | 40.1% | -11.2% (active) | 7.73% (active) | – | -15.1% (active) | – | 30.5% | 20.5% | 48.3 | – | –
CC(=O)Nc1nc(C)c(C(=O)NNS(=O)(=O)c2ccccc2)s1 | 155% | 101% | 112% | 109 | 9.33% (active) | 136% | 118% | – | – | – | 106% | 110% | 52.1% | 105% | 125% | 106 | – | 112%
O=C(CN1C(=O)NC(c2ccccc2)(c2ccccc2)C1=O)c1ccc(N2CCCC2)cc1 | – | 83.4% | 72.8% | 96.7 | 85.5% | 103% | 67.2% | 81.2% | 66.4% | -4.2% (active) | 70.2% | 49.8% | 66% | 101% | 65.8% | 101 | 70.1 | 87.7%
CC(O)CCC(C)[N+](=O)[O-] (centres undefined) | 95.8% | 104% | 103% | 101 | 105% | 108% | 111% | 103% | 106% | – | 104% | 101% | 109% | 126% | 103% | 102 | – | –
CC(=O)OC1CC2C3CCC4C[C@@H](NC(=O)C=C(C)C)CC[C@]4(C)C3CC[C@]2(C)[C@H]1C(C)N(C)C (some centres undefined) | -21% (active) | 45.1% | -8.18% (active) | 25.8 | 33.6% | -4.96% (active) | 41.7% | – | 22.5% | -45.4% (active) | -72.5% (active) | 1.95% (active) | -70.4% (active) | -51.9% (active) | 1.6% (active) | 58.9 | – | 0.863% (active)
